# A selection: hits, their analogues and other compounds. The true share with any hit is near 2.1%.
# Abeta rescue: A-beta toxicity reversal in yeast | yeast expressing A-beta42, growth rescue, OD600, 48 h; response scale: 0% DMSO, 100% iron-clioquinol control | Potency, µM (highest dose often 46.1 µM), actives largely listed as activators | 410,000 tested, 0.063% active | AID 1347071; note: nearly all actives have a fitted effect of over 55% in size
#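 Yeast A-beta toxicity model in growth medium with pinned compounds, 48 h at 30 C; growth read as absorbance at 600 nm. Normalized to FeCl3/clioquinol equimolar mix (positive) and DMSO (negative).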
# FUS suppressor: suppressors of FUS proteinopathy in yeast; S. cerevisiae FUS-expressing, growth rescue, OD600, 24 h; Potency, µM (top dose mostly 76.6 µM), usual class: activators; 390,000 tested, 0.24% active;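 note: plate controls were DMSO vehicle for no effect and reference control for full effect; nearly all actives have a fitted effect of over 55% in size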
#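 Galactose (2%) drives FUS expression in yeast precultured in raffinose; seeding density OD 0.005. Test compounds incubated 24hr at 30C and 99% humidity before absorbance at 600 nm was measured.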
# TDP-43 yeast inh: TDP-43 toxicity inhibition in yeast. TDP-43 expressing yeast growth rescue, BacTiter-Glo, 24 h. Potency, µM (titrated, usually from 46.1 µM), inactives show top-dose growth rescue (activation), most hits filed as activators. 410,000 tested, 1.8% active. AID 652104; note: % of control where 0% means no effect; nearly all actives have a fitted effect of over 50% in size
#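 Growth rescue of TDP-43-toxic yeast measured as ATP luminescence (BacTiter-Glo). Cells grown to mid-log in raffinose, induced in galactose at OD600=0.02, exposed to compound 24 hr at 30 deg C.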
# aSyn yeast inh: inhibitors of alpha-synuclein toxicity in yeast; Yeast expressing alpha-synuclein, growth rescue, BacTiter-Glo, 24 h; Potency, µM (doses to about 46.1 µM), for the others: at the highest dose growth rescue (activation), hits mostly activators; 370,000 tested, 0.14% active; AID 652106; note: % of control where 0% means no effect; nearly all actives have a fitted effect of over 65% in size
#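 Rescue of yeast growth: cells expressing toxic alpha-synuclein, induced in galactose at OD600 0.02, incubated with compound 24 h at 30 C. ATP luminescence quantified growth; inhibitors of toxicity appear as activators.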
# * marks the source's active call; other numbers are inactive results; i = inactive; ? = inconclusive; . = not tested or not shown. Calls come from the whole dose curve; as a rule, active = well fitted curve in the direction sought with a large enough effect; inconclusive = small, poorly fitted or top-dose-only effect, or another doubt; inactive = no such curve, though single readings can be large; an effect the other way counts as inactive or inconclusive. Potency is the fitted concentration of half-maximal effect.
SMILES,Abeta rescue,FUS suppressor,TDP-43 yeast inh,aSyn yeast inh
COc1ccccc1C(=O)Nc1nnc(-c2ccc(Cl)cc2)o1,i,i,13µM*,5%
O=S(=O)(c1cccc2ccccc12)N1Cc2ccccc2-n2nncc2C1,i,i,20µM*,0%
C/C(=N\Nc1cccc2ccccc12)c1c(O)n(Cc2ccccc2)c(=O)[nH]c1=O,i,.,-1%,-1%
COc1ccccc1N1CCN(C(=O)c2cc3c(-c4ccccc4F)nn(C)c3s2)CC1,i,18µM*,16µM*,.
COC(=O)C1=C(c2ccc(-c3ccccc3)c(F)c2)C[C@@H]2CC[C@H]1N2C(=O)NCCCOC(C)C,i,?,23%,11%
COC(=O)C1=C(c2ccc(OC(F)(F)F)cc2)C[C@@H]2CC[C@H]1N2C(=O)NC1Cc2ccccc2C1,i,?,35µM*,1%
O=C(c1cc(S(=O)(=O)N2CCCCC2)ccc1F)N1CCC2(CC1)OCCO2,i,i,-23%,-6%
COc1cccc(NP(=O)(Oc2ccc(Cl)cc2)Oc2ccc(Cl)cc2)c1,i,.,0%,12%
COc1cc(C=C2C(=O)NC(=O)NC2=O)ccc1OCc1ccc([N+](=O)[O-])cc1,i,i,11µM*,-6%
Cc1ccccc1-c1ccc2n1Cc1cnnn1-c1ccccc1-2,i,i,13µM*,5%
COC(=O)C1=C(c2ccc(S(C)(=O)=O)cc2)C[C@@H]2CC[C@H]1N2C(=O)NCc1ccc(F)cc1,i,i,6%,1%
C=C(C=O)CC1CC(O)[C@]2(C)OC3CC4OC5C[C@]6(C)O[C@]7(C)CCC8OC9C[C@]%10(C)OC%11C(C)=CC(=O)OC%11CC%10OC9C[C@@H](C)C8OC7CC6O[C@]5(C)CC5OC5C4OC3CC2O1 (stereo partly specified),i,i,3.2µM*,5%
CC(Cc1ccccc1)NC(=O)/C=C/c1ccc(Cl)cc1 (stereo unspecified),i,.,-4%,0%
O=[N+]([O-])c1ccc2c(c1)Cc1cc(O)ccc1-2,i,.,3.5µM*,1%
COC(=O)C1=C(c2ccc(OC(F)(F)F)cc2)C[C@@H]2CC[C@H]1N2C(=O)NCc1ccc(F)cc1,i,i,13µM*,12%
Cc1cccc(CC(c2cccc(C)c2)N(C)C)c1 (stereo unspecified),i,i,-13%,-6%
O=c1[nH]c(=O)n(Cc2ccc(F)cc2)c(O)c1C=Nc1ccc(Cl)cc1,i,i,-20%,-1%
COC(=O)C1=C(c2cccc(OCc3ccccc3)c2)C[C@@H]2CC[C@H]1N2C(=O)NCCOc1ccc(OC)cc1,i,?,25%,-7%
Cc1cc(N(C)C)ccc1N=Nc1ccc(N)cc1,i,i,13µM*,-16%
S=P(Nn1cnnc1)(c1ccccc1)c1ccccc1,i,i,7%,-1%
COC(=O)C1=C(c2ccc3ccccc3c2)C[C@@H]2CC[C@H]1N2C(=O)N1CCC(C)CC1,i,i,25µM*,-1%
COC(=O)C1=C(c2ccc(OC(F)(F)F)cc2)C[C@@H]2CC[C@H]1N2C(=O)NCCNC(C)=O,i,i,8%,-8%
CC(C)[N+](C)(CCC(C(N)=O)(c1ccccc1)c1ccccc1)C(C)C,i,i,4%,1%
C#CC1(O)C=CC2C3CCC4=CC(=O)CCC4C3CCC21CC (stereo unspecified),i,i,14µM*,16%
C[C@]12CC[C@H](O)CC1=CC[C@@H]1[C@@H]2CC[C@]2(C)C(=O)CC[C@@H]12,i,i,16µM*,?
SMILES,Abeta rescue,FUS suppressor,TDP-43 yeast inh,aSyn yeast inh
COC(=O)C1=C(c2ccc(OC)c(OC)c2)C[C@@H]2CC[C@H]1N2C(=O)N1CCC(C)CC1,i,i,9%,1%
COc1ccc(Cn2c(O)c(/C=N/NC(=O)c3ccccc3)c(=O)[nH]c2=O)cc1,i,i,17%,-13%
Cc1nc2ccc(NC(=O)C3COc4ccccc4O3)cc2s1 (stereo unspecified),i,i,16µM*,1%
CC1=CC2OC3CC4OC(=O)C=CC=CC(C(C)O)OCC(O)C(C)CC(=O)OCC2(CC1O)C4(C)C31CO1 (stereo unspecified),i,.,?,-10%
OC1CCC(Nc2ccn3nc(-c4cccc(OCc5ccccc5)c4)cc3n2)CC1 (stereo unspecified),i,?,35µM*,-20%
CCOC(=O)[C@]12Cc3ccccc3[C@H]1N(C)C(=O)c1cc(OC)ccc12,i,i,35µM*,4%
O=C(O)COc1ccccc1,i,i,4%,-11%
CC1=CC2OC3CC4OC(=O)C=CC=CC(=O)OCCC(C)C(O)C(=O)OCC2(CC1O)C4(C)C31CO1 (stereo unspecified),i,.,13µM*,?
S=C(NCCc1ccccc1)N1Cc2cc(Br)ccc2-n2nncc2C1,?,i,22µM*,?
CC(NCc1ccccc1Cl)C(O)c1ccccc1 (stereo unspecified),i,i,-10%,0%
CCC(C)C1NC(=O)C(NC(=O)C(CC(C)C)N(C)C(=O)C2CCCN2C(=O)C(C)O)C(C)OC(=O)C(Cc2ccc(OC)cc2)N(C)C(=O)C2CCCN2C(=O)C(CC(C)C)NC(=O)[C@H](C)C(=O)[C@H](C(C)C)OC(=O)CC1O (stereo partly specified),i,.,-15%,10%
Nc1ccc2cc(Br)ccc2c1,i,i,35µM*,8%
Nc1c(C(=O)OC2CCCCC2)c2nc3ccccc3nc2n1CC1CCCO1 (stereo unspecified),i,i,28µM*,3%
CC1=CC2/C=C(\C)CCC(O)C(O)/C=C/C(=O)C23C(=O)NC(CC(C)C)C3C1C (stereo unspecified),i,i,-4%,3%
Cc1c(C(=O)c2cccc3ccccc23)c2cccc3c2n1[C@H](CN1CCOCC1)CO3,i,i,25µM*,16%
c1ccc(-c2ccc(C(c3ccccc3)n3ccnc3)cc2)cc1 (stereo unspecified),i,i,6.3µM*,?
S=P(c1ccccc1)(c1ccccc1)c1cnc2ccccn12,.,22µM*,.,.
CN(C)CCN=Cc1c(O)n(-c2cccc3ccccc23)c(=O)[nH]c1=O,i,.,-1%,-3%
Nc1cccc(N=Cc2c(O)n(Cc3ccc(F)cc3)c(=O)[nH]c2=O)c1,i,11µM*,7%,-1%
O=C1CC(N2CC=C(c3ccc(F)cc3)CC2)C(=O)N1c1ccc(F)cc1 (stereo unspecified),i,?,?,14%
COc1ccc(CC2NCC(O)C2OC(C)=O)cc1 (stereo unspecified),i,i,13µM*,?
O=[N+]([O-])c1cccc(NP(=O)(Oc2ccccc2)Oc2ccccc2)c1,i,i,22µM*,?
CC(=O)N(C1=NCCCS1)c1ccc(F)cc1,i,i,-18%,-14%
CCC(=O)c1ccc(OC)c(OC)c1,i,i,11%,1%
O=[N+]([O-])c1cccc(O)c1,i,i,?,4%
CC[C@H](C(N)=O)N1CCCC1=O,.,i,.,.

# From PubChem BioAssay
